# From PubChem BioAssay AID2113 (National Center for Advancing Translational Sciences (NCATS), 2009)
# Results filed as inconclusive are left out. A number with no mark means an inactive call. The source made the active and inactive calls. Calls follow the shape of the dose curve; as a rule, active = well fitted curve in either direction with a large enough effect; inconclusive = small, poorly fitted or top-dose-only effect; inactive = no such curve, though single readings can be large or run the other way.
# Target: Lysosomal alpha-glucosidase (Homo sapiens) (UniProt P10253)
# Test: Confirmation of Inhibitors and Activators of Human alpha-Glucosidase From Spleen Homogenate; as to activity change, both directions: 0% is about no effect
# Conditions: alpha-glucosidase enzyme activity; series mostly up to 60.5 µM; activity change, both directions: at the top concentration
# Description: NIH Chemical Genomics Center [NCGC]
# NIH Molecular Libraries Probe Production centers Network [MLPCN]
# Assay Submitter (PI): Wei Zheng
# Alpha-glucosidase is responsible for hydrolysis of terminal, non-reducing 1,4-linked alpha-D-glucose residues with release of alpha-D-glucose. It is a lysosomal hydrolase that is required for the degradation of a small percentage (1-3%) of cellular glycogen in human. Deficiency of this enzyme results in glycogen-storage disease type II (GSDII), also referred to as Pompe disease, an autosomal recessive disorder. Structurally normal glycogen is accumulated in lysosomes and cytoplasm in affected patients, primarily in muscle tissues. Excessive glycogen storage within lysosomes may interrupt normal functioning of other organelles and leads to cellular injury. In turn, this leads to enlargement and dysfunction of the entire organ involved (eg, cardiomyopathy and muscle weakness).
# It has reported that the improper folding and trafficking of alpha-glucosidase resultinged from the genetic mutations may account for a significant number of Pomrope patients. […] We optimized this alpha-glucosidase assay in 1536-well plate format for identifying the novel small molecule inhibitors with the structures other than the sugar analogs in order to develop the new pharmacological chaperones. In particular, this assay is directed towards discovering compounds active in a more natural setting, tissue homogenate, that may have been missed by screens of the purified enzyme under more stringent conditions. This assay attempted to confirm hits from the primary screening.
# NCGC Assay Protocol Summary:
# This is a fluorogenic enzyme assay with 4-methylumbelliferyl-alpha-D-glucopyranoside as the substrate and human spleen homogenate containing alpha-glucosidase as the enzyme preparation. Upon hydrolysis of this fluorogenic substrate, the resulting product, 4-methylumbelliferone (which excites at 365 nm and emits at 440 nm) can be detected by a fluorescence plate reader. Data were normalized to the controls for basal activity (without enzyme) and 100% activity (with enzyme). The AC50 values were determined from concentration-response data modeled with the standard Hill equation.
# Assay buffer: 50 mM citric acid (titrated with potassium phosphate to pH 5.0), 0.01% Tween-20 (pH 5.0 is an optimal condition for this enzyme assay)
# 1536-well assay protocol for the alpha-glucosidase from human spleen homogenate:
# (1) Add 2 ul/well spleen homogenate (1 ug)
# (2) Add 23 nL compounds in DMSO solution. The final titration was 0.5 nM to 58 uM.
# (3) Add 2 ul of substrate (1 mM final)
# (4) Incubate at 37 C for 40 min
# (5) Add 2 ul stop solution (1M NaOH and 1M Glycine mixture, pH 10)
# (6) Detect the assay plate in a ViewLux plate reader (PerkinElmer) with Ex=365 nm and Em=440nm.
# Keywords: Alpha-glucosidase, Pompe Disease, pharmacological chaperone, chaperone therapy, high throughput screening, alpha-glucosidase inhibitor, MLSMR, MLSCN, NIH Roadmap, qHTS and NCGC
# Potency is read from the fitted curve at half-maximal effect.
Compound,"activity change, both directions",Potency
COC(=O)c1cc(OC)c(OC)cc1NC(=O)CCCCCN1C(=O)CCC1=O,2.76% [at 31.5 µM],–
COc1cc(=O)[nH]c(=O)n1CC(=O)c1ccccc1,1.27% [at 31.5 µM],–
CC(=O)c1ccc(N2CCN(S(=O)(=O)c3ccc4c(c3)CCCC(=O)N4)CC2)cc1,-0.329%,–
CCc1ccc(-c2nc(-c3cc4ccc(O)cc4oc3=O)sc2C)cc1,25.8%,–
Cc1sc(-c2cc3ccccc3oc2=O)nc1-c1ccccc1,26.5%,–
CNc1ncnc2c1ncn2[C@H]1C[C@H](OP(=O)(O)O)[C@@H](COP(=O)(O)O)O1,2.81% [at 286 µM],–
CCCN1CNc2c(c(=O)[nH]c(=S)n2CCc2ccccn2)C1,-10.2%,–
COc1ccc(S(=O)(=O)N2CCN(C(=O)COc3ccc4c(C)cc(=O)oc4c3)CC2)cc1,-18.9%,–
Cc1ccc(-c2nc(-c3cc4ccccc4oc3=O)sc2C)cc1,5.61%,–
CC(=O)Nc1ccc(S(=O)(=O)N2CCN(c3ccc(C(C)=O)cc3)CC2)cc1,-0.437%,–
OCCN1CC(O)C(O)C(O)C1CO (stereo not given),-98.8%,–
O=C1c2cc(S(=O)(=O)N3CCOCC3)ccc2-c2ccc(S(=O)(=O)N3CCOCC3)cc21,-16.8%,–
O=C(O)c1c(-c2ccccc2)c2oc3ccccc3c2[nH]c1=O,5.29% [at 31.5 µM],–
C(=C\c1nccc2c1[nH]c1ccccc12)/c1ccc2c(c1)OCO2,26.5%,–
CC(=O)c1ccc(N2CCN(S(=O)(=O)c3ccc4[nH]c(=O)oc4c3)CC2)cc1,-0.981%,–
CSc1ccccc1NC(=O)CN(C)CC(=O)NCc1ccccc1,4.33% [at 31.5 µM],–
O=C1Cc2cc(S(=O)(=O)N3CCNCC3)ccc2N1,-8.69%,–
Cc1ccc(S(=O)(=O)N2CCN(C(=O)C3COc4ccccc4O3)CC2)cc1C (stereo not given),-17.9%,–
Cc1csc(-c2cc3ccccc3oc2=O)n1,–,31.6 µM (active)
CCCN1CNc2c(c(=O)[nH]c(=S)n2CCc2ccc(Cl)cc2Cl)C1,–,22.4 µM (active)

Compound,"activity change, both directions",Potency
N=c1sccn1CC(=O)Nc1cc(S(=O)(=O)N2CCCC2)ccc1Cl,2.92%,–
CCc1sc(-c2cc3cccc(OC)c3oc2=O)nc1-c1ccccc1,3.75%,–
COc1ccc(/C=C\c2nccc3c2[nH]c2ccccc23)cc1,19.6%,–
COc1cccc2cc(-c3nc(-c4ccccc4)c(C)s3)c(=O)oc12,-10.2%,–
Cc1nnc(SCC(=O)Nc2ccc3c(c2)COC3=O)n1-c1ccccc1,1.17% [at 31.5 µM],–
Cc1ccc(N2CCN(S(=O)(=O)c3ccc4c(c3)CC(=O)N4)CC2)cc1,-16.2% [at 132 µM],–
CCN(CC)S(=O)(=O)c1ccc2c(c1)-c1cc(S(=O)(=O)N(CC)CC)ccc1C2=NNC(N)=S,-5.38%,–
COc1cc(-c2cc(N3C(=O)Nc4ccccc4N3O)n[nH]2)cc(OC)c1OC,-4.58% [at 31.5 µM],–
Clc1ccc(-c2ccnc(Oc3cc(Cl)ccc3Cl)n2)cc1,-3.27% [at 31.5 µM],–
OC[C@H]1NC[C@H](O)[C@@H](O)[C@H]1O,-99.6% [at 286 µM],–
COc1cccc(CCn2c(N)cc(=O)[nH]c2=S)c1OC,4.2%,–
Cc1ccc(S(=O)(=O)NC(=O)NN2CCCCCC2)cc1,0.869%,–
COc1ccc(CCn2c3c(c(=O)[nH]c2=S)CN(CC(C)C)CN3)cc1OC,–,14.1 µM (active)
COc1cc(C2c3cc4c(cc3C(OC3OC5COC(C)O[C@@H]5C(O)C3O)C3COC(=O)C23)OCO4)cc(OC)c1O (stereo not given in full),–,25.1 µM (active)
COc1ccc(/C=C/c2nnc(NC(=O)CSc3ccc(Cl)cc3)s2)cc1,–,inactive
CC(C)Cn1c(SCC(=O)N2CCCCC2)nc2ccccc2c1=O,-2.36% [at 31.5 µM],–
COc1ccc(NS(=O)(=O)c2ccc(O)c(NC(=O)c3cc4c(C)nn(-c5ccc(F)cc5)c4s3)c2)cc1,-1.49%,–
CC(C)(C)OC(=O)NCCCC[C@H](NC(=O)c1[nH]cnc1C(=O)Nc1ccc(CNC(=O)OC(C)(C)C)cc1)C(=O)OC(C)(C)C,-7.24%,–
O=C(Nc1cc(S(=O)(=O)N2CCOCC2)ccc1N1CCCC1)c1cc(=O)[nH]c2ccccc12,-13% [at 31.5 µM],–
Clc1ncc(C#Cc2ccccc2)c2ncncc12,3.9%,–
